# Sampled rows, rich in hits. Any-hit rate of the full collection: about 1.1%.
# CCHFV vOTU inh: CCHFV vOTU protease inhibitors, primary screen, biochemical, Pep-AMC substrate, fluorescence. 0.55% of 370,000 active. Crimean-Congo hemorrhagic fever virus L polyprotein viral ovarian tumor (vOTU) protease …. inhibition, % at 11.5 µM; in the data active = inhibition above about 30%; also: 0% = vehicle wells with enzyme and 100% = no enzyme wells
# BH1578 lux ind: inducers of Vibrio cholerae quorum light production without autoinducers, primary screen, BH1578 luxS cqsA deficient, single point; V. cholerae BH1578 lux reporter, luminescence, 6 h; activation, % at 18.7 µM; 0.16% of 350,000 active; AID 588436, 2011; in the data active = activation mostly above about 9.7%, no sharp cut-off
# PrPC TRFRET: inhibitors of human cell surface prion protein PrPC, primary screen, cell-based, TR-FRET; Major prion protein (Homo sapiens), P04156; TR-FRET read-out; inhibition, % at 13.8 µM; 0.43% of 370,000 active; AID 720596, 2013; in the data active = inhibition above about 24%; also: 0% = median of the test wells and 100% = reference compound wells
# Y pestis TopoI: Yersinia pestis topoisomerase I inhibitors, primary screen, biochemical, cleavage product accumulation, plate reader, single point; Y. pestis Topo-I cleavage product accumulation; 0.064% of 360,000 active; activity, % at 10 µM; DNA topoisomerase I (Yersinia pestis CO92); AID 504884, 2011; in the data active = activity above about 50%, passing the limit was not always enough
# An asterisk follows results filed as active; i = inactive; x = not tested or not shown; + = active, no number.
SMILES,CCHFV vOTU inh,BH1578 lux ind,PrPC TRFRET,Y pestis TopoI
O=c1[nH]c(=O)n(Cc2ccccc2)c2nc(-c3ccco3)cc(C(F)(F)F)c12,-9,27*,-2,3
N#Cc1ccccc1OCC(=O)NCC(c1ccc(F)cc1)N1CCOCC1 (stereo not drawn),-2,-1,-2,-2
CCCCn1nnnc1SCC(=O)c1ccc(C)c(C)c1,3,-7,10,52*
COCc1cccc(-c2csc(C(C)(O)c3cccc(OC)c3)n2)c1 (stereo not drawn),4,0,-3,5
COc1ccc(C(c2c(O)ccc3ccccc23)N2CCOCC2)c(OC)c1 (stereo not drawn),3,x,61*,1
CCOC(=O)N/N=C\c1ccc(-c2cccc(C(F)(F)F)c2)o1,19,0,6,-7
CCOc1cccc(Nc2cc3n(c(=O)n2)CCc2cc(OC)c(OC)cc2-3)c1,-21,x,-2,7
Cc1ccc(-n2c(SCC(=O)Nc3ccc(N4CCOCC4)cc3)nc3ccccc3c2=O)cc1,0,i,8,1
COc1ccc(C2C(C#N)=C(N)SC(N)=C2C#N)cc1OC,9,0,59*,-4
CC(C)C(=O)N1CCN(c2ccc(NC(=S)NC(=O)c3cc4ccccc4o3)cc2)CC1,-5,0,0,1
CCOC(=O)Cn1c(S(=O)(=O)Cc2ccc(F)cc2)nc(-c2ccccc2)c1-c1ccccc1,12,0,5,52*
COc1ccc(N(CC(=O)NCc2ccc(F)cc2)C(=O)Cn2nnc(-c3ccc(C)o3)n2)cc1OC,2,-1,3,13
NC(=O)c1sc2nc(-c3ccco3)ccc2c1N,-29,32*,0,-2
CCCCn1c(C)cc(C)c(S(=O)(=O)c2ccccc2C)c1=O,12,-1,-8,59*
CCOc1ccc2cc(S(=O)(=O)N3CCOCC3)ccc2c1,6,74*,1,1
O=C(NCCO)c1ccc2nc(-c3ccco3)c(-c3ccco3)nc2c1,77*,i,-8,-14
C[C@H]1CN([C@@H](C)CO)C(=O)CCCn2cc(nn2)CO[C@@H]1CN(C)S(=O)(=O)c1cccc(F)c1,-1,1,-4,5
CCc1nc2c(OCCC3CCCCC3)cccn2c1N(C)C(=O)c1ccccc1F,2,-1,2,28
Nc1ccc2cc3ccccc3cc2c1,13,0,-36,-25
NC(=O)c1ccccc1NCC(=O)c1ccc(Cl)cc1,-14,-1,5,57*
CC(=O)OCC(=O)[C@@]12OC(C)(C)O[C@@H]1C[C@H]1[C@@H]3C[C@H](F)C4=CC(=O)C=C[C@]4(C)[C@@]3(F)[C@@H](O)C[C@@]12C,x,21*,x,x
OCCCNc1cc(-c2ccnc(Nc3cccc(Cl)c3)n2)ccn1,-2,2,42*,-1
Cc1ccc(NC(=O)C2SC(=Nc3ccccc3)C(C(=O)Nc3ccc(Cl)cc3)=C2N)cc1 (stereo not drawn),x,i,x,-1
COc1ccc(NC(=O)CSc2nncn2C)cc1OC,-4,17*,4,-1
O=C(CCN1c2ccccc2Sc2ccccc21)OCC(=O)N1CCN(C(=O)c2ccco2)CC1,10,x,7,52*
SMILES,CCHFV vOTU inh,BH1578 lux ind,PrPC TRFRET,Y pestis TopoI
c1coc(C2Nc3ccccc3C3OCCC23)c1 (stereo not drawn),3,0,1,5
N#CC1=C(N)SC(N)=C(C#N)C1c1cccc(O)c1,-11,i,27*,-6
Cc1ccc(S(=O)(=O)c2ccc([N+](=O)[O-])o2)cc1,3,4,82*,7
CC(C)CC(=O)Nc1ccc(S(=O)(=O)N2CC3CC(C2)c2cccc(=O)n2C3)cc1 (stereo not drawn),-5,i,2,-1
Cc1cccc(-n2c(-c3ccc(Br)o3)n[nH]c2=S)c1,7,0,-3,-12
Cn1c(=O)c2cc(NCc3ccccc3)nnc2n(C)c1=O,96*,4,-20,12
Cc1nn(-c2ccccc2)c2sc(C(=O)OCc3nnc(-c4ccccc4)o3)cc12,4,22*,-2,5
Cn1c(=O)c2c(nc(N/N=C/c3cccs3)n2C)n(C)c1=O,22,-1,-14,1
C=CCn1c(SCc2cc(=O)n3ccsc3n2)nnc1C1CCCCC1,3,i,2,-3
O=C(NCc1ccc2c(c1)OCO2)C(=O)NCC1OCCN1S(=O)(=O)c1ccc(Cl)cc1 (stereo not drawn),5,0,4,33
COc1cc(OC)cc(C2=Cc3ccc(OC)cc3C(CC(C)=O)N2c2ccc(C#CC3(N)CCCCC3)cc2)c1 (stereo not drawn),14,x,-15,x
CCOc1ccc(N=CC2=C(O)CC(C)(C)CC2=O)cc1,-5,0,4,-3
C=CC[C@@H](CC(=O)N[C@H](CO)Cc1ccccc1)C(=O)N[C@H](COC(=O)[C@H](CC=C)CC(=O)OC(C)(C)C)Cc1c[nH]c2ccccc12,37*,0,-3,2
Cc1ccc2c(Cl)c(C)c(N3CCCCC3)nc2n1,11,0,13,50*
CCCCCOc1ccc(C(=O)CCN2CCOCC2)cc1,-2,-1,-6,8
Cc1ccc(S[C@@H](CCN2CC[C@H](O)CCC2=O)c2ccccc2)cc1,4,i,3,27
CN(C)c1oc(-c2ccc(Cl)cc2)nc1S(=O)(=O)c1ccccc1,-3,0,3,-7
COC(=O)c1ccc2c(c1)c(C#Cc1ccccc1)c(-c1ccccc1)n2C,-20,i,-3,-9
O=C(CC1N=C2c3ccccc3N=C(SCc3ccc(F)cc3)N2C1=O)NCc1ccco1 (stereo not drawn),-7,17*,-1,0
CC(=O)OCC12CC(OC(=O)CC(C)C)C(C)=CC1OC1C(O)C(OC(C)=O)C2(C)C12CO2 (stereo not drawn),10,i,87*,-7
FC(F)(F)c1cccc(NC2=NCCCS2)c1,8,11,12,1
COc1cccc(NC(=O)CSc2c3c(nc4ccccc24)CCCC3)c1,-12,i,5,19
CN[C@@H]1[C@H](O)[C@H](NC)[C@H]2O[C@@]3(O)C(=O)C[C@@H](C)O[C@H]3O[C@@H]2[C@H]1O,13,72*,9,3
Cc1ccc(N(C)c2nc(N)nc(N)c2N=O)cc1,61*,x,-57,x
COc1ccc(-c2ccc(C(c3c(C)[nH][nH]c3=O)c3c(C)[nH][nH]c3=O)o2)c([N+](=O)[O-])c1,5,i,-7,3
CCOC(=O)Cn1c(-c2nonc2NC(=O)c2ccccc2F)nc2ccccc21,4,i,-2,8
O=C(C[C@H]1C[C@H](C(=O)N2CCOCC2)[C@@]2(CCC3CCCC3)c3[nH]c4ccc(Cl)cc4c3CCN2C1=O)NCCc1ccccn1,2,1,-5,2
c1coc(-c2nc3ccccc3nc2-c2ccco2)c1,51*,5,-16,-5
COC1=C(Br)C(=O)c2ncccc2C1=O,101*,1,-34,-8
